# Values joined by “and” are separate entries in the source; they are usually repeats but may differ in a detail not shown here. Identical values can stand only once. About 79,000 compounds went through this panel and 15% of them were active in at least one assay; those are over-represented in the sample as a whole. Unmarked numbers belong to inactive results. Active and inactive are the calls of the source. No stated cut-off is given here; in the data, active means growth inhibition above about 70%; inactive means the rest.
# Legend:
# [1] = NCI Yeast Anticancer Drug Screen. Data for the rad50 strain (AID 155);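 further: 0% = growth of vehicle-only cultures of the same strain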; details: S. cerevisiae rad50 strain growth inhibition, active compounds read high; at 50.0 µM unless noted
# Method in brief: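 Cells are treated with compound, grown, and their growth is then scored against vehicle-only cultures of the same repair-deficient yeast strain.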
# [2] = NCI Yeast Anticancer Drug Screen. Data for the mec2-1 strain (AID 157); details: S. cerevisiae mec2-1 strain, active compounds read high; at 50.0 µM unless noted
# Method in brief: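 Readout is yeast growth inhibition, normalised to vehicle-treated controls, in the mec2-1 strain exposed to compound.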
# [3] = NCI Yeast Anticancer Drug Screen. Data for the sgs1 mgt1 strain (AID 161);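 further: 0% = growth of cultures given vehicle only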; details: S. cerevisiae sgs1 mgt1 strain, active compounds read high; at 50.0 µM unless noted
# Method in brief: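 Compounds are added to genetically altered yeast, and growth is compared with cultures given vehicle alone to give percent inhibition.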
# [4] = NCI Yeast Anticancer Drug Screen. Data for the cln2 rad14 strain (AID 165);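 further: 0% = growth equal to vehicle treated cultures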; details: S. cerevisiae cln2 rad14 strain, active compounds read high; at 50.0 µM unless noted
# Method in brief: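 Relative to vehicle controls, growth inhibition of compound-treated cln2 rad14 yeast was recorded.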
# [5] = NCI Yeast Anticancer Drug Screen. Data for the bub3 strain (AID 167); details: S. cerevisiae bub3 mutant strain, active compounds read high; at 50.0 µM unless noted
# Method in brief: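 Part of a panel of yeast mutants defective in DNA damage repair or cell cycle regulation. Each strain is grown with compound, and inhibition is calculated relative to solvent-treated cultures.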
# [6] = NCI Yeast Anticancer Drug Screen. Data for the mlh1 rad18 strain (AID 175); details: S. cerevisiae mlh1 rad18 strain growth inhibition, active compounds read high; at 50.0 µM unless noted
# Method in brief: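 Test agents were incubated with a yeast strain of defined genotype (DNA damage repair defect). Inhibition of growth was derived by comparison with vehicle-exposed cultures.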
SMILES,growth inhibition [1],growth inhibition [2],growth inhibition [3],growth inhibition [4],growth inhibition [5],growth inhibition [6]
CCCCCCCCCC(=O)N1CCCC(C)C1 (stereo not given),99.5% (active),99.7% (active),99.6% (active),98.7% (active),99.2% (active),99.5% (active)
CCOC(=O)c1[nH]c(C)c(/C=N/O)c1C,22.9%,-1.8%,6.65%,13.6%,10.1%,15.2%
O=C(O)c1ccc(NCO)cc1,7.05%,5.15%,-13.2%,33.7%,4.3%,7.85%
N#CC(C(=O)CCC(=O)NCCc1ccccc1)c1nc2ccccc2s1 (stereo not given),-11.9%,-6.05%,-10.8%,-10.1%,4.8%,4.55%
O=C(NCCCl)Nc1c(Cl)cccc1Cl,-4.6%,14.3%,6%,-18.6%,1.8%,-4.2%
O=C1CCCCC(=O)NCCCCCCN1,-7.95%,-2.65%,-18.4%,-21.4%,-12.4%,1.85%
ClC(=Nc1cccc2ccccc12)N(c1ccccc1)c1ccccc1,-8.45%,7.45%,-9.3%,3.8%,7.15%,-4.05%
Cc1cn(C2CC(ON)C(CO)O2)c(=O)[nH]c1=O (stereo not given),-8.1%,-1.15%,23.2%,13.9%,6.25%,-48%
Cc1nc(Nc2cccc(Cl)c2)c2cnn(-c3ccc(Cl)cc3)c2n1,-2.5%,-0.25%,1.1%,-41.4%,-0.45%,-4.35%
c1ccc2nc3c(cc2c1)c1c(c2ccccc23)CCCC1,11.2%,-10.5%,20.4%,-25.4%,-14.6%,22.9%
CCCCNC(=O)/C(=C\c1ccc(OC)c(OC)c1)NC(=O)c1ccccc1,-63.5%,-55.3%,-34.4%,-1.75%,-35%,-21.6%
CCOC(=O)Cn1c(=O)[nH]c(=O)c2c1ncn2Cc1ccccc1,32.9%,-2.35%,-3.1%,13.2%,30.2%,25.7%
COc1cc(C2c3cc4c(cc3OC(NN=C(C)C)C2C)OCO4)cc(OC)c1O (stereo not given),14.2%,1.7%,9.65%,4.5%,12.8%,10.9%
COC(=O)c1ccc(SCCC(=O)CN2C(=O)c3ccccc3C2=O)cc1,18.9%,8.5%,17.1%,23.1%,4.1%,27.8%
CC(C)(C)NNC(=O)CCn1[nH]c(=O)c(Cl)c(Cl)c1=O,-0.8%,-5.25%,-18.9%,-2.25%,-16%,-12.3%
Cc1ccc(OCC(=O)N2N=C(c3ccccc3)CC2(O)c2ccccc2)cc1 (stereo not given),-7.6%,-41.9%,-30.6%,-15.6%,0%,-24.2%
CCCCCCOS(=O)(=O)c1ccc(C)cc1,23.1%,-9.95%,-2.1%,16.6%,6.7%,22.4%
O=C(O)CNC(=O)CNC(=O)CNC(=O)C(CSC(c1ccccc1)(c1ccccc1)c1ccccc1)NC(=O)OCc1ccccc1 (stereo not given),20.4%,4.5%,-13.7%,22.1%,10.7%,4.9%
Cc1ccc2ccccc2c1CN(C)C,4.7%,-1.05%,-8.6%,-61%,-3.45%,-12.7%
Cc1cccc(C)c1NC(=O)CCc1nnc2s/c(=C\c3ccc(N(C)C)cc3)c(=O)n12,29.8%,30.1%,25.6%,0.15%,4.85%,10.3%

SMILES,growth inhibition [1],growth inhibition [2],growth inhibition [3],growth inhibition [4],growth inhibition [5],growth inhibition [6]
Cc1ccc(C(CCC#N)OC(C)C)cc1 (stereo not given),0.95%,19.8%,25.1%,11.9%,3.15%,21.1%
C/C=C/C=C/C(=O)OCCCC,6.95%,-0.65%,-8.55%,5.65%,15.1%,-1.75%
COc1ccccc1N=Nc1c(O)n(-c2ccccc2OC)c(=S)n(-c2ccccc2)c1=O,40.8%,-3.45%,31.9%,-13.4%,-2.5%,16.9%
O=C(CCC1OCCO1)Nc1cc([N+](=O)[O-])ccc1OCc1ccccc1,-1.9%,4.5%,6.25%,-8.2%,-1.35%,7.6%
CC(CO)Cc1ccccc1 (stereo not given),-1.85%,-12.8%,-11.2%,7.45%,-3.7%,-9.7%
CS(=O)(=O)OCCN(CCOS(C)(=O)=O)c1cc(C(N)=O)c([N+](=O)[O-])cc1[N+](=O)[O-],-5.05%,9.55%,-11.7%,-12.9%,-0.35%,16.9%
Cc1ccc(S(=O)(=O)N(C)CCCC#N)cc1,-11.4%,-16.3%,6.2%,-3.1%,-6.6%,-19.6%
CCCCCCCC(=O)Nc1cccc(O)c1,4.8%,-6.95%,-11.7%,-34.9%,-6.3%,-6.15%
CCOC(=O)C(CCc1ccccc1)C(C)=O (stereo not given),-0.75%,-7.95%,-0.25%,40.5%,2.45%,-11.8%
O=C(O)c1cc([N+](=O)[O-])cc([N+](=O)[O-])c1-c1ccccc1,-10.4%,-2.6%,6.2%,-13.4%,44.6%,-10%
CSc1nc(N)cc(=O)n1C,-16.1%,-11.2%,-23.9%,-53.1%,-9.05%,14.2%
CC(C)C1CO[C@]2(C)CCC(=O)N12 (stereo not given in full),4.6%,11.9%,-2.6%,13.8%,6.3%,9.95%
c1ccc2c(c1)OC1OC2Oc2ccccc21,-25.8% and -10.4%,-39.1% and -3.85%,-26.3% and 7.8%,1.6% and -6.05%,-57.5% and 8.1%,-28.9% and 11.8%
CN(Cc1ccc(Cl)cc1)N=Nc1ccc(C(=O)O)cc1,-5.5%,4.4%,24.7%,25.8%,16.6%,24.6%
O=C(O)C1(C(=O)O)CCCCC1.[NH2-].[NH2-].[Pt+2],2.65%,17.5%,1.6%,22.2%,7.6%,15.8%
COc1ccc(CNC(=O)CC(C)=O)cc1,-6.7%,-17.5%,3.35%,7.25%,13%,0.95%
CCCCN=C(N)C(N)=NCCCC,-13.8%,-4.65%,-5.7%,-28.3%,0.5%,-18.7%
Fc1cccc(C(Nc2nncs2)Nc2nncs2)c1F,5.5%,8.95%,29.8%,-1.2%,5.15%,28.2%
CC(C)(CO)NCC(C)(C)[N+](=O)[O-],8.5%,2.25%,14.6%,-9.2%,6.95%,6.7%
CN(C)CCCNC(=O)CCNC(=O)c1cc(NC(=O)c2cc(NC(=O)c3cc(NC(=O)CCCNC(=O)c4cc(NC(=O)c5cc(NC(=O)c6nccn6C)cn5C)cn4C)cn3C)cn2C)cn1C,7.55%,-14.8%,-2%,-1.35%,4%,-25.3%

# From PubChem BioAssay (NCI)
